L3MBTL1 block – inhibitors of human L3MBTL1; Q9Y468; AlphaScreen L3MBTL1–H3K9me1 peptide binding; Potency, µM (top dose mostly 57.1 µM), for inactives: at the highest dose activity, negative = inhibition, usual class: inhibitors; 0.66% of 230,000 active; note: % is set by controls: 0 for no effect and ±100 for the full control effect; nearly all actives have a fitted effect of over 60% in size
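L3MBTL1 (50 nM) pre-complexed 30 min with biotinylated H3(1-15)K9me1 peptide (75 nM), then compounds added for 30 min at room temperature; AlphaScreen streptavidin donor/nickel chelate acceptor beads (10 ug/mL final) read after 30 min dark incubation.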
GLS inh – inhibitors of human glutaminase (GLS); GLS enzymatic activity, qHTS titration; AID 624170; O94925; 0.21% of 410,000 active; Potency, µM (titrated, usually from 45.5 µM), without a hit: at the top dose activity change, negative = inhibition, hits mostly inhibitors; note: % is set by controls: 0 for no effect and ±100 for the full control effect
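hKGA in 45 mM KH2PO4 (pH 8.2), 0.02% Tween-20 with compound, then 1mM L-Glutamine (stock as added) plus glutamate oxidase/HRP/Amplex red coupling mix. Fluorescence read initially and after 30 min at RT; signal change reflects glutamate formation.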
JMJD2A Tudor inh – JMJD2A Tudor domain (human) inhibition. O75164. AlphaScreen JMJD2A-Tudor / H3K4me3 peptide binding. 4.4% of 390,000 active. Potency, µM (series often up to 114 µM), without a hit: top-dose activity change, negative = inhibition, most hits filed as inhibitors; note: % is set by controls: 0 for no effect and ±100 for the full control effect; nearly all actives have a fitted effect of over 50% in size
Target sequence (O75164 whole entry, looked up, the tested form may be a part): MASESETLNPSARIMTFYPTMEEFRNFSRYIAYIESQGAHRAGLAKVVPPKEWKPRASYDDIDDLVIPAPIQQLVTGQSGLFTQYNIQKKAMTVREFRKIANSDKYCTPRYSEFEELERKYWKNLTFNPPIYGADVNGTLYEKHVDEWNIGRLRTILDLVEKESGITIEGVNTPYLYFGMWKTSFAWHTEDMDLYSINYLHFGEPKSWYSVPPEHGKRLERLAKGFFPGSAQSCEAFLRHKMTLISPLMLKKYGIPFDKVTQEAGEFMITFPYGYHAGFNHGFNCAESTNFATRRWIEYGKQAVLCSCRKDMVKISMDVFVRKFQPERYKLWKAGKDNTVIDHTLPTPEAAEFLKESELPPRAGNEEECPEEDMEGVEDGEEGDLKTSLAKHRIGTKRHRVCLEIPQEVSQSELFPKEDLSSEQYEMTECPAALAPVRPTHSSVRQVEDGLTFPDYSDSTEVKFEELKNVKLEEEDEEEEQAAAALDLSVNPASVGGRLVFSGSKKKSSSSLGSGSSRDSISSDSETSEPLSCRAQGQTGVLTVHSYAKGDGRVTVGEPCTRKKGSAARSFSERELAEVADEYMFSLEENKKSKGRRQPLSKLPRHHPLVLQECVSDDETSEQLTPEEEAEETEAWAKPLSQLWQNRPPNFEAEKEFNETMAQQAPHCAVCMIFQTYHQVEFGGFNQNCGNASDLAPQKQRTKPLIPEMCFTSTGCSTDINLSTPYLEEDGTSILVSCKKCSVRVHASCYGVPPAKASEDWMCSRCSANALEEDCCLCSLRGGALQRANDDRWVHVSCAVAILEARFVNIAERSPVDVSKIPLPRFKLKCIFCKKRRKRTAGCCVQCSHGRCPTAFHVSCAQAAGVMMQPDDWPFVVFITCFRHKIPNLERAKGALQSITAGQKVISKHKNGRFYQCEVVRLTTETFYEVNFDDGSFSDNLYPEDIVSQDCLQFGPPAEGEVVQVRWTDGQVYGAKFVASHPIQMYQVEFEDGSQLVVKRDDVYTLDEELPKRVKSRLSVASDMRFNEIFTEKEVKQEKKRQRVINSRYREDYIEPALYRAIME
BAZ2B block – BAZ2B (human) inhibition; Potency, µM (doses to about 114 µM), for the others: at the highest dose activity change, negative = inhibition, hits mostly inhibitors; Q9UIF8; AlphaScreen BAZ2B-H3K14Ac peptide displacement; 4.4% of 360,000 active; note: % is set by controls: 0 for no effect and ±100 for the full control effect; nearly all actives have a fitted effect of over 60% in size
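In this displacement format the biotinylated H3(5-23) peptide acetylated at Lys14 serves as ligand at 50 nM, with BAZ2B at 50 nM in PBS pH 7.4 containing 0.01% Tween-20. Donor and acceptor beads are 10 ug/mL final.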
G9a block – blocks human histone lysine methyltransferase G9a; Q96KQ7; G9a H3K9 monomethylation, AlphaScreen, 2 h; 8.8% of 350,000 active; Potency, µM (titrated, usually from 102 µM), for inactives: at the top dose activity, negative = inhibition, most hits filed as inhibitors; AID 504332; note: % is set by controls: 0 for no effect and ±100 for the full control effect; nearly all actives have a fitted effect of over 75% in size
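Step 1: enzyme (final 20 nM) with compound, 15 min RT. Step 2: substrate peptide 500 nM and SAM 20 uM, 2 h RT. Step 3: anti-H3K9me1 antibody and AlphaScreen beads, 10 min, then plate read.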
HP1b chromo inh – blocks HP1-beta chromodomain binding to methylated histone tails; Potency, µM (doses to about 114 µM), without a hit: at the top dose activity change, negative = inhibition, hits mostly inhibitors; P83916; AlphaScreen HP1-beta / biotin-H3K9me3 peptide binding; 0.56% of 390,000 active; note: nearly all actives have a fitted effect of over 70% in size
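HP1-beta protein (50 nM final) preincubated 30 min at room temperature with biotinylated H3(1-18)K9me3 peptide (50 nM) in PBS pH 7.4, 0.01% Tween-20, then compound added for 30 min. AlphaScreen streptavidin donor/nickel chelate acceptor beads (10 ug/mL final), 30 min dark, luminescence read.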
* marks the source's active call; other numbers are inactive results; ! = repeats disagree; [ ] = dose if it differs, or a comment. Only some compounds are listed: those with a hit (about 10% of all), similar ones and a draw of the others. Calls come from the whole dose curve; as a rule, active = well fitted curve in the direction sought with a large enough effect; inconclusive = small, poorly fitted or top-dose-only effect, or another doubt; inactive = no such curve, though single readings can be large; an effect the other way counts as inactive or inconclusive. Potency is the fitted concentration of half-maximal effect.

How did O=c1[nH]c(CN2CCN(c3ccccc3O)CC2)nc2scc(-c3ccccc3Cl)c12 do in these assays?
L3MBTL1 block: inconclusive; GLS inh: 0%; JMJD2A Tudor inh: inconclusive; BAZ2B block: -31%; G9a block: 4%[59 µM]; HP1b chromo inh: 23%

Results for O=C(Nc1nc(=O)c2ccccc2s1)c1ccc(F)cc1 ?
L3MBTL1 block: -2%; GLS inh: 0%; JMJD2A Tudor inh: inconclusive; BAZ2B block: inconclusive; G9a block: 1.8µM*; HP1b chromo inh: 70%

How did O=C(CNS(=O)(=O)c1c(Cl)cccc1Cl)OCC(=O)c1ccc[nH]1 do in these assays?
L3MBTL1 block: -23%; GLS inh: -16%; JMJD2A Tudor inh: -27%; BAZ2B block: 79µM*; HP1b chromo inh: 16%

How did CCN(CC)CCn1c2c(c(SCC(=O)Nc3cccc4ccccc34)nc1=O)CCCC2 do in these assays?
L3MBTL1 block: -6%; GLS inh: 2%; JMJD2A Tudor inh: -24%; BAZ2B block: 9%; G9a block: 13µM*; HP1b chromo inh: 12%

How did CCn1c(SCC(=O)Nc2ccc(OC)c(OC)c2)nc2c(c1=O)SCC2 do in these assays?
GLS inh: 0%; JMJD2A Tudor inh: -5%; BAZ2B block: -35%; HP1b chromo inh: 25%

What do the screens show for `Cc1nn(Cc2n[nH]c(=S)n2Cc2ccccc2)c(C)c1Cl`?
L3MBTL1 block: -2%; GLS inh: 3%; JMJD2A Tudor inh: inconclusive; BAZ2B block: -22%; G9a block: 2.5µM*; HP1b chromo inh: 16%

Results for O=[N+]([O-])c1cc(Oc2cccnc2)cc([N+](=O)[O-])c1 ?
L3MBTL1 block: 13%; GLS inh: -2%; JMJD2A Tudor inh: -1%; BAZ2B block: 10%; G9a block: inconclusive; HP1b chromo inh: 10%

Results for O=C(OCC#CCSc1nnc(-c2cccc3ccccc23)o1)C1CCC1 ?
JMJD2A Tudor inh: 101%

What do the screens show for `Clc1cccc(CN2CCSCC2)c1`?
L3MBTL1 block: -3%[2.29 µM]; GLS inh: 1%; JMJD2A Tudor inh: 22µM*; BAZ2B block: inconclusive; G9a block: -30%[0.501 µM]; HP1b chromo inh: inconclusive

How did Cc1ccc2c(c1)N(C(=O)N1CCC(C(=O)NCc3cccc(Br)c3)CC1)CCO2 do in these assays?
GLS inh: -2%; JMJD2A Tudor inh: -11%; BAZ2B block: -2%; G9a block: -34%[59 µM]; HP1b chromo inh: 40%

Results for Cc1ccc(-c2nnc(SCC(=O)c3ccc(Cl)cc3)n2-c2ccccc2)cc1 ?
GLS inh: 8%; JMJD2A Tudor inh: inconclusive; BAZ2B block: -4%; G9a block: -4%[59 µM]; HP1b chromo inh: 11%

How did CCOC(=O)/C(=C/C=C1\Sc2cc(C)c(C)cc2N1CC)C(C)=O do in these assays?
L3MBTL1 block: -5%; GLS inh: 1%; JMJD2A Tudor inh: -21%; BAZ2B block: 40µM*; G9a block: -20%; HP1b chromo inh: 16%

How did Cc1[nH]c2ccccc2c1C(c1ccccn1)c1c(C)[nH]c2ccccc12 do in these assays?
GLS inh: 1%; JMJD2A Tudor inh: -25%; BAZ2B block: 35µM*; G9a block: 28µM*; HP1b chromo inh: -4%

How did O=[N+]([O-])c1ccc(-c2cnc(NO)nc2)cc1 do in these assays?
L3MBTL1 block: 0%; GLS inh: inconclusive; JMJD2A Tudor inh: inconclusive; BAZ2B block: 5%; G9a block: 7.9µM*; HP1b chromo inh: 38%

How did Cc1ccc2cccc(S(=O)(=O)Nc3ccc4c(c3)OCO4)c2n1 do in these assays?
L3MBTL1 block: 15%[11.4 µM]; GLS inh: 14%; JMJD2A Tudor inh: inconclusive; BAZ2B block: 50µM*; G9a block: inconclusive; HP1b chromo inh: 20%

How did Cn1c(=S)[nH]c2scc(-c3cccs3)c2c1=O do in these assays?
L3MBTL1 block: 38%; GLS inh: 6%; JMJD2A Tudor inh: inconclusive; BAZ2B block: -17%; G9a block: 10µM*; HP1b chromo inh: -13%

How did CCOc1cc2[nH]c(=S)n(Cc3ccc(C(=O)NCCN(CC)CC)cc3)c(=O)c2cc1OCC do in these assays?
GLS inh: -2%; JMJD2A Tudor inh: inconclusive; BAZ2B block: -20%; G9a block: 35µM*; HP1b chromo inh: 15%

How did Cc1cc(C(=O)NNC(=S)NC(=O)/C=C/c2ccccc2Cl)n[nH]1 do in these assays?
GLS inh: 6%; JMJD2A Tudor inh: 50µM*; BAZ2B block: 22µM*; G9a block: 28µM*; HP1b chromo inh: -17%

What do the screens show for `CC1=C(C(=O)OCc2ccccc2)C(c2ccccc2Cl)NC(=O)N1CCCC(=O)O` (stereo not given)?
L3MBTL1 block: 1%; GLS inh: 3%; JMJD2A Tudor inh: -1%; BAZ2B block: -33%; G9a block: -11%; HP1b chromo inh: 31%

How did O=Cc1ccc(-c2cccc(C(=O)O)c2)o1 do in these assays?
L3MBTL1 block: inconclusive; GLS inh: -7%; JMJD2A Tudor inh: -22%; BAZ2B block: inconclusive; G9a block: 50µM*; HP1b chromo inh: 26%

Results for CCN(CC)c1cc2c(cc1F)c(=O)c(S(=O)(=O)c1ccccc1)cn2Cc1ccccc1 ?
GLS inh: 1%; JMJD2A Tudor inh: -22%; BAZ2B block: 3%; G9a block: 11%[59 µM]; HP1b chromo inh: 20%

What do the screens show for `O=C(C1CCN(CCc2ccccc2)CC1)N1CCOCC1`?
GLS inh: -3%; JMJD2A Tudor inh: -8%; HP1b chromo inh: 27%

What do the screens show for `CN(C(=O)CSc1nc2cc(C(=O)O)ccc2c(=O)n1Cc1ccccc1)C1CCS(=O)(=O)C1` (stereo not given)?
L3MBTL1 block: 5%; GLS inh: 1%; JMJD2A Tudor inh: -16%; BAZ2B block: -5%; G9a block: 50µM*; HP1b chromo inh: 19%

What do the screens show for `COc1cc(CNCc2ccco2)ccc1OCc1ccccc1`?
L3MBTL1 block: -1%; GLS inh: 6%; JMJD2A Tudor inh: 4µM*; BAZ2B block: inconclusive; G9a block: 35µM*; HP1b chromo inh: inconclusive

Results for CCOC(=O)C1=C(CN2CCN(c3ccc(Cl)cc3)CC2)NC(=O)NC1c1ccc(F)cc1 (stereo not given) ?
GLS inh: 9%; JMJD2A Tudor inh: inconclusive; BAZ2B block: -4%; G9a block: -6%[59 µM]; HP1b chromo inh: -15%

How did Clc1ss/c(=N\c2ccccn2)c1Cl do in these assays?
L3MBTL1 block: 6%; GLS inh: 0%; JMJD2A Tudor inh: -11%; BAZ2B block: 40µM*; G9a block: 1.8µM*; HP1b chromo inh: 18%

Results for COc1ccc(NC(=O)Cn2c(=O)nc(-c3ccccc3)c3ccccc32)cc1OC ?
GLS inh: 7%; JMJD2A Tudor inh: -21%; BAZ2B block: -5%; G9a block: 25%[59 µM]; HP1b chromo inh: 33%

Results for COCCc1nn2c(=O)cc(COC(=O)c3ccc4c(c3)OCO4)nc2s1 ?
GLS inh: 6%; JMJD2A Tudor inh: -24%; BAZ2B block: -28%; G9a block: 12%[59 µM]; HP1b chromo inh: 14%

Bioassay records from PubChem.
